Source: PubChem (National Center for Advancing Translational Sciences (NCATS))
A selection: hits, their analogues and other compounds. The true share with any hit is near 5.7%.
TGFb SMAD3 inh: inhibitors of TGF-b signaling; HepG2 CAGA-GFP TGF-b/SMAD3 reporter, GFP fluorescence, 18 h; TGF-beta stimulated, 500 pg/mL final; Potency, µM (highest dose often 46.1 µM), inactives show at the highest dose activity, negative = inhibition, actives largely listed as inhibitors; 410,000 tested, 1.2% active; AID 588855; also: potency is read from the fitted curve at half-maximal effect; % is scaled to controls: 0 for no effect and ±100 for the full control effect; nearly all actives have a fitted effect of over 65% in size
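Inhibition was scored as loss of TGF-beta-induced (500 pg/mL final, 18 hours, 37 degrees C) GFP in HEPG2 cells carrying a CAGA-GFP reporter, in DMEM with 1% FBS. Well GFP was summed per cell; Activity was normalised to unstimulated and stimulated DMSO wells, then concentration-response fitting.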
ATXN2 expr inh: reduces ATXN2 reporter expression in HEK-293 cells. 360,000 tested, 0.72% active. HEK-293 ATXN2-luciferase reporter, luminescence, 24 h. AID 1745845. Potency, µM (series often up to 57 µM), without a hit: at the top dose activity change, negative = inhibition, hits mostly inhibitors; also: potency is read from the fitted curve at half-maximal effect; % is scaled to controls: 0 for no effect and ±100 for the full control effect; nearly all actives have a fitted effect of over 55% in size
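qHTS (up to 57 uM final) was run with 24 h compound exposure of reporter cells at 37 °C. Each well was multiplexed: SteadyGlo luminescence measured ATXN2-luciferase expression after a fluorogenic Gly-Phe-AFC viability readout (25 uM final).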
HepG2 viability: kills HepG2 cells in TGF-b inhibitor counter-screen; HepG2 CAGA-GFP viability, ATP luminescence, 18 h; Potency, µM (highest dose often 46.1 µM), for the others: at the highest dose activity change, negative = cytotoxicity, usual class: cytotoxic; 410,000 tested, 0.76% active; also: potency is read from the fitted curve at half-maximal effect
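CellTiter-Glo luminescence gave cytotoxicity after 18 hours at 37 degrees C. The cells were HepG2 CAGA-GFP in 1% FBS DMEM, stimulated with 500 pg/mL TGF-beta after compound addition. %Activity was normalised to no-cell wells (complete cell-killing) and DMSO (no toxicity), and curves were fitted and classified.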
S2 tox: cell viability loss in ATXN counter-screen. S2 cells (HEK-293 line with an ATXN2-luciferase reporter) viability, CellTiter-Fluor protease fluorescence, 24 h. Potency, µM (doses to about 56.7 µM), actives largely listed as cytotoxic. 400,000 tested, 0.49% active; also: potency is read from the fitted curve at half-maximal effect; nearly all actives have a fitted effect of over 40% in size
IL1B secr inh: blocks inflammasome-driven IL-1 beta release; THP-1 LPS/ATP IL-1B secretion, AlphaLISA, 16 h; hits give low values; AID 743279; 360,000 tested, 4.7% active; activity change, % at 57.5 µM; in the data active = activity change below about -50%; inconclusive = mostly about -30% to -49%; also: % is scaled to controls: 0 for no effect and ±100 for the full control effect
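THP-1 cells pretreated 1 hr with compounds (up to 57.5 uM final), then stimulated with LPS (250 ng/mL final) plus ATP (1.25 mM final); secreted IL-1B measured by AlphaLISA after 16 hr, decreased signal indicating inhibition.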
The depositor's hits bear a star; i = inactive; u = inconclusive; x = not tested or not shown; ! = a repeat was not active. Unless noted, calls follow the shape of the dose curve; as a rule, active = well fitted curve in the direction sought with a large enough effect; inconclusive = small, poorly fitted or top-dose-only effect, or another doubt; inactive = no such curve, though single readings can be large; an effect the other way counts as inactive or inconclusive.

SMILES	TGFb SMAD3 inh	ATXN2 expr inh	HepG2 viability	S2 tox	IL1B secr inh
Cc1cc2nc(N3CCC(NC(C)c4nc(-c5ccccn5)no4)CC3)nc(C)c2cc1C (stereo not drawn)	x	x	x	i	x
Cc1cccc(N2CCN(C(=O)CS(=O)(=O)Cc3nc(-c4ccccc4F)oc3C)CC2C)c1 (stereo not drawn)	-29%	3%	-19%	i	18
O=C(NCc1ccncc1)[C@@H]1CCCN1C(=O)[C@H]1CCCN1C(=O)c1cccs1	x	-9%	x	i	17
CCOC(=O)C(C)Sc1ccc2nnc(-c3ccc(OCC)cc3)n2n1 (stereo not drawn)	6%	x	0%	x	x
O=C(Cc1csc(Nc2nc(=S)[nH]c3ccccc23)n1)NCc1ccc(Cl)cc1	-7%	-31%	-2%	i	24
CC(=O)n1cc(Nc2ccc([N+](=O)[O-])cc2)c2ccccc21	-1%	x	-22%	u	17
COC(=O)/C(=C\c1ccc(O)cc1)c1nc2ccccc2[nH]1	1%	x	-3%	i	-6
C#CCOCCOCCOCCNc1nc(N2CCN(C(=O)Cn3cc(CCCCN)nn3)CC2)nc(N2CCN(C(=O)Cn3cc(CC(C)O)nn3)CC2)n1 (stereo not drawn)	3%	-2%	3%	i	-1
CC(C)(C)n1ncc2c(=O)n(Cc3ccc(F)cc3)cnc21	6%	x	-4%	x	x
COc1ccc(C2C3C=CCC(C)C3C(=O)N2Cc2ccccc2)cc1Cl (stereo not drawn)	u	x	-35%	x	x
CCOc1ccc(NC(=O)CN(C)C(=O)CSCc2ccc(C)cc2)cc1OCC	18%	-19%	5µM*	i	-7
S=C(NCCc1ccccn1)Nc1ccc(Cl)c(Cl)c1	6%	4%	7%	i	-19
COc1ccc(-c2nc(CSCC(=O)NCc3ccc4c(c3)OCO4)c(C)o2)cc1OC	-22%	-3%	-33%	i	-20
O=C(CCNc1ccc(F)c(Cl)c1)c1ccco1	u	u	-88%	u	-101*
OC[C@@H]1CN(Cc2ccc(-c3ccccc3)cc2)C[C@H](n2cnc3c(NC4CC4)ncnc32)O1	-5%	-31%	-26%	u	9
Cc1ccccc1-c1nn(-c2ccc(F)cc2F)cc1CNCC(C)O (stereo not drawn)	-4%	x	-7%	i	-19
CCOc1cccc2sc(N(CCCN(C)C)C(=O)c3ccc(S(=O)(=O)N4CCCCCC4)cc3)nc12	u	-21%	-52%	u	u
Cc1cc2c(F)c(Oc3ncnn4cc(OC[C@@H](C)O)c(C)c34)ccc2[nH]1	x	51%	x	x	x
CCc1nnc(NC(=O)CCS(=O)(=O)c2ccc(C)cc2)s1	-23%	38%	4%	i	-76*
CCOC(=O)C1=C(COC(=O)CCS(=O)(=O)c2ccc(C)cc2)NC(=O)NC1C (stereo not drawn)	1%	-7%	-6%	i	-80*
CCOc1ccc(Br)cc1S(=O)(=O)Nc1cccc(S(=O)(=O)N(C)c2ccccc2)c1	11µM*	-7%	-31%	i	10
COC(=O)c1ccc(/C=C(\C#N)C(=O)NC(C)c2ccccc2)cc1 (stereo not drawn)	-14%	u	-43%	u	-97*
Cc1cccc(-c2nc(CN3CCCC(C(=O)NC4CCCCCC4)C3)c(C)o2)c1 (stereo not drawn)	11µM*	-17%	-59%	u	-66*
C(=C\c1ccc2ccccc2n1)/c1ccccc1	u	x	10µM*!	i	6
O=C(Nc1ccc(Cc2ccncc2)cc1)C1CCC(N2C(=O)C3CC=CCC3C2=O)CC1 (stereo not drawn)	-12%	-5%	-40%	i	-71*
SMILES	TGFb SMAD3 inh	ATXN2 expr inh	HepG2 viability	S2 tox	IL1B secr inh
Cc1ccc(NC(=O)c2c(Nc3ccccc3C)sc(C(=O)c3ccccc3)c2N)cc1	u	-9%	-54%	u	x
CCCCN1C2=NC(c3ccccc3)CN2c2ccccc21 (stereo not drawn)	-5%	-31%	6.3µM*	i	-27
Cc1ccc2nc(C3CCCCC3)c(CC(C)(C)C)n2c1	u	-32%	-25%	22µM*	33
Cc1cccc(C(=O)NCC(=O)N2CCN(c3ccc(Cl)cc3)CC2)c1	0%	-34%	-27%	i	-12
Cc1ccccc1NC(=O)Nc1ccccc1C(=O)NCc1ccccc1	-2%	-9%	1%	u	-13
CN(C)CCCN1C(=O)c2cccc3cccc(c23)C1=O	-29%	u	1%	i	-89*
Cn1c(SCC(=O)Nc2ccc(Cl)cn2)nnc1C1CC1	0%	-4%	5%	i	-78*
COc1cc(NC(=O)CCl)ccc(=O)c1	u	x	0.71µM*	u	-14
